Our source for the composite z-score and z-score values is PubChem BioAssay.

Active and inactive are the calls of the source.

For experiment [1], the system named is PRMT1 (protein arginine N-methyltransferase 1). As to the kind of experiment: small molecules binding arginine methyltransferase PRMT1 – biochemical, small-molecule microarray, 635 nm fluorescence, primary screen (AID 1088).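 Note: binding of Prmt1 protein to compounds spotted on small-molecule microarray slides.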 The conditions noted are these: higher = more signal.
Experiment [2] in a line: growth effects on S. cerevisiae YJM789 – YJM789 clinical isolate, OD600, 24 h, basal, primary screen (AID 1089).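 Note: growth of clinical yeast isolate S. cerevisiae YJM 789 seeded 1000 cells per well; test concentration not given here.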 The conditions noted are these: higher = more signal, called active from +8 up or from −8 down.
The nature of experiment [3]: S. pombe growth modifiers, basal conditions – strain 972, OD600, 24 h, no modulator, primary screen (AID 1090).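 Note: basal condition with compound alone and no growth modifier present; test concentration not given here.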 The conditions noted are these: S. pombe 972 growth, higher = more signal, called active from +8 up or from −8 down.
Experiment [4] in a line: budding yeast growth modifiers under rapamycin – strain BY4716, OD600, 96 h, primary screen (AID 1091). Note: test concentration not given here. The conditions noted are these: S. cerevisiae BY4716 + rapamycin, higher = more signal, called active from +8 up or from −8 down.
Experiment [5] has as its target Torsin-1A-interacting protein 2 (Homo sapiens) (UniProt Q8NFQ8). As to the kind of experiment: small molecules binding lysate-expressed LULL1 – cell lysate, human LULL1 lysate, 635/667 nm fluorescence, primary screen (AID 1092).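 Note: probe is lysate of COS7 cells overexpressing human LULL1; score merges per-feature 667 nm fluorescence with signal-to-noise.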 The conditions noted are these: small-molecule microarray, hLULL1 lysate binding, 635 nm fluorescence; higher = more signal.
Experiment [6] can be described thus: optical density change of DRC41 E. coli – strain DRC41, OD650, 24 h, E. coli filamentation project, primary screen (AID 1093).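 Note: MC1000 strain lacking acrAB efflux and sulA so SOS filamentation is blocked; test concentration not given here.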 The conditions noted are these: E. coli DRC41 growth, higher = more signal, called active from +8 up or from −8 down.
Experiment [7] in a line: probe aLefty2 binding to arrayed compounds – biochemical, biotinylated probe, 635/667 nm fluorescence, primary screen (AID 1094).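 Note: score merges spot fluorescence near 667 nm with spot signal-to-noise ratio.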 The conditions noted are these: small-molecule microarray, higher = more signal.
Experiment [8] has as its system Noggin (protein binding on small-molecule microarray). As to the kind of experiment: small molecules binding Noggin protein – biochemical, 635/667 nm fluorescence, primary screen (AID 1095).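 Note: score merges 667 nm feature fluorescence with signal to noise over triplicate slides.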 The conditions noted are these: 635 nm fluorescence, higher = more signal.
Experiment [9] has as its target Neurogenic locus notch homolog protein 3 (Homo sapiens) (UniProt Q9UM47). As to the kind of experiment: small molecules binding NOTCH3 protein – biochemical, 635/667 nm fluorescence, primary screen (AID 1096). The conditions noted are these: small-molecule microarray, 635 nm fluorescence, higher = more signal.
Experiment [10] is described as follows: probe aEGFR binding to arrayed compounds – biochemical, biotinylated probe, 635/667 nm fluorescence, primary screen (AID 1097).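 Note: probe is a biotinylated anti-EGFR antibody binding compounds printed on slides; score combines fluorescence near 667 nm and signal to noise of each spot.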 The conditions noted are these: small-molecule microarray, higher = more signal.
Experiment [11] has as its system Plasmodium falciparum Sir2 (PF13_0152, Sir2A). As to the kind of experiment: Plasmodium falciparum Sir2A binding compounds – biochemical, small-molecule microarray, 635 nm fluorescence, primary screen (AID 1098).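 Note: score merges spot fluorescence intensity with its signal-to-noise ratio.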 The conditions noted are these: fluorescence 635 nm, higher = more signal.
Experiment [12] can be described thus: probe aDKK1 binding to arrayed compounds – biochemical, biotinylated probe, 635/667 nm fluorescence, primary screen (AID 1099).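 Note: score merges 667nm spot fluorescence with signal to noise across triplicate slides; reference of the scale not given here.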 The conditions noted are these: small-molecule microarray, higher = more signal.
Experiment [13] is described as follows: probe aCHRDL2 binding to arrayed compounds – biochemical, biotinylated probe, 635/667 nm fluorescence, primary screen (AID 1100). The conditions noted are these: small-molecule microarray, higher = more signal.
Experiment [14] is described as follows: change in splice reporter luminescence, either direction, cell-based, HEK293, spliceosome inhibition project, primary screen (AID 1101).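 Note: HEK293 cells carrying a splicing-competent luciferase reporter gene; test concentration not given here.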 The conditions noted are these: HEK293 splicing luciferase reporter, 24 h, higher = more signal, called active from +8 up or from −8 down. A general note: In a reporter assay the amount or activity of a reporter protein is the signal.

For experiment [15], the target named is Fibroblast growth factor 10 (Homo sapiens) (UniProt O15520). As to the kind of experiment: compounds binding fibroblast growth factor 10 – biochemical, small-molecule microarray, 635 nm fluorescence, primary screen (AID 1102). The conditions noted are these: FGF10 binding, fluorescence 635 nm, higher = more signal.
Fibroblast growth factor 10 (Homo sapiens), sequence (O15520 whole entry, looked up): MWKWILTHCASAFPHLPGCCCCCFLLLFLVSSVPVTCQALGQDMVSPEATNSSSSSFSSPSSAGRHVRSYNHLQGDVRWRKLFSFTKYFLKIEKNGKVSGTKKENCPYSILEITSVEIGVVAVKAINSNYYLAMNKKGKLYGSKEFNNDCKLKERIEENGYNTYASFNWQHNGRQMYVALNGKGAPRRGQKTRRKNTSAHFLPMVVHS
For experiment [16], the system named is glycogen synthase kinase-3 (GSK3A per assay name; protocol says GSK3B). As to the kind of experiment: compounds binding glycogen synthase kinase-3 – biochemical, small-molecule microarray, 635 nm fluorescence, GSK3A, primary screen (AID 1103). Note: the record names both GSK3A and GSK3B. The conditions noted are these: fluorescence 635 nm, higher = more signal.
The target of experiment [17] is Epidermal growth factor receptor (Homo sapiens) (UniProt P00533). As to the kind of experiment: compounds binding epidermal growth factor receptor – biochemical, small-molecule microarray, 635 nm fluorescence, primary screen (AID 1104).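 Note: score merges 667 nm emission intensity with spot signal to noise over triplicate slides.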 The conditions noted are these: EGFR binding, higher = more signal.
Epidermal growth factor receptor (Homo sapiens), sequence (P00533 whole entry, looked up): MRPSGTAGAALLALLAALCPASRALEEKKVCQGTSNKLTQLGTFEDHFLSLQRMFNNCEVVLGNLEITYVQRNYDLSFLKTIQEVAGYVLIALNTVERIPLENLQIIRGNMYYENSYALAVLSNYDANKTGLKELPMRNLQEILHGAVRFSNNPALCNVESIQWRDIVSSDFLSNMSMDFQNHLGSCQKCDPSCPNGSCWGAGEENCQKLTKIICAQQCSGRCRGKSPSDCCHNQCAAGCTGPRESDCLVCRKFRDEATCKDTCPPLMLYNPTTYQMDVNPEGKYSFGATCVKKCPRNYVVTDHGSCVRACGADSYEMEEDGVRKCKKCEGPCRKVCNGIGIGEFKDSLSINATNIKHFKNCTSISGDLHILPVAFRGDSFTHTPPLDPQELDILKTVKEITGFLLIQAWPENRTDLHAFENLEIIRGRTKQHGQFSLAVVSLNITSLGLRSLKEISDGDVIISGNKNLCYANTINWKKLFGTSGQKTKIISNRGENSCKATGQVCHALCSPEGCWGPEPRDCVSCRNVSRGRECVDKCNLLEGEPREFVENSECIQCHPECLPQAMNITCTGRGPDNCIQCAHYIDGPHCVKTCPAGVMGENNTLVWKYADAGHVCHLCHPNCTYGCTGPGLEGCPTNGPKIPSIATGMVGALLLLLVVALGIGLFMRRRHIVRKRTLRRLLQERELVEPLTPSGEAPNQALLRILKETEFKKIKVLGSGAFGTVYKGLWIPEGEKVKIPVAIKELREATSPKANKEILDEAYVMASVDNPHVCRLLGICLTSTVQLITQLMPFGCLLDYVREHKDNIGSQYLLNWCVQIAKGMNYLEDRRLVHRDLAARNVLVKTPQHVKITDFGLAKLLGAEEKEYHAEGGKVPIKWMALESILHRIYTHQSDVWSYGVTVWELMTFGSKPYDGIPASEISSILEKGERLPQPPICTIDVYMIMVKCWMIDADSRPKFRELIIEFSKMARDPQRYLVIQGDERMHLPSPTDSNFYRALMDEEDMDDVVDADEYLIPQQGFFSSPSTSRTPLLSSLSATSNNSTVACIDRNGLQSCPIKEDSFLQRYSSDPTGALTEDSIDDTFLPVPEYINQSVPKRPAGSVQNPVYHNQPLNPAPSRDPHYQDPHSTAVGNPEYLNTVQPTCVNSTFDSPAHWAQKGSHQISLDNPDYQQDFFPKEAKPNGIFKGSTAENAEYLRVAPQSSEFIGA
Experiment [18] concerns the target Follistatin-related protein 3 (Homo sapiens) (UniProt O95633). As to the kind of experiment: compounds binding follistatin-related protein 3 – biochemical, small-molecule microarray, 635 nm fluorescence, primary screen (AID 1105).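 Note: score merges emission near 667 nm and signal to noise per printed spot across three slides.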 The conditions noted are these: FSTL3 binding, higher = more signal.
The target in experiment [19] is Dickkopf-related protein 1 (Homo sapiens) (UniProt O94907). As to the kind of experiment: small molecules binding DKK1 protein – biochemical, small-molecule microarray, 635 nm fluorescence scan, primary screen (AID 1106).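 Note: score merges emission near 667 nm with signal to noise over three replicate slides.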 The conditions noted are these: higher = more signal.
Dickkopf-related protein 1 (Homo sapiens), sequence (O94907 whole entry, looked up): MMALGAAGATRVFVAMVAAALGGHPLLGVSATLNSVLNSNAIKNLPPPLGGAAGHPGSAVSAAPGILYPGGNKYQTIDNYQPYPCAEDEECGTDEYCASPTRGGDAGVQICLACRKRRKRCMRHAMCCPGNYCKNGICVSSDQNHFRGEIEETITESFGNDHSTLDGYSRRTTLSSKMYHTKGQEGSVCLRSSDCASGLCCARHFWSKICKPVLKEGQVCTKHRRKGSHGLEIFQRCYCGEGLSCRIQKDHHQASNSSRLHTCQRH
Experiment [20] has as its system Inhibin beta A chain (activin A). As to the kind of experiment: small molecules binding activin A – biochemical, small-molecule microarray, 635 nm fluorescence scan, primary screen (AID 1107).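 Note: mouse activin A protein probed at 4.33 µg/mL on printed slides; score merges bound-protein fluorescence near 667 nm with spot signal-to-noise.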 The conditions noted are these: INHBA, higher = more signal.

Follistatin-related protein 3 (Homo sapiens), sequence (O95633 whole entry, looked up): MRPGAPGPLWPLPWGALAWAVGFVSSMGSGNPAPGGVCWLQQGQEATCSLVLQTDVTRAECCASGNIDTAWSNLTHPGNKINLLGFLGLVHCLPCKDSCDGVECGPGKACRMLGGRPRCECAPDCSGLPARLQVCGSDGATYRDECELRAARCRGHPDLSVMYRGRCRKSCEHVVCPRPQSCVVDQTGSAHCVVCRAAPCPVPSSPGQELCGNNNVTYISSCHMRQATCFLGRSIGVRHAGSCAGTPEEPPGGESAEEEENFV
Neurogenic locus notch homolog protein 3 (Homo sapiens), sequence (Q9UM47 whole entry, looked up): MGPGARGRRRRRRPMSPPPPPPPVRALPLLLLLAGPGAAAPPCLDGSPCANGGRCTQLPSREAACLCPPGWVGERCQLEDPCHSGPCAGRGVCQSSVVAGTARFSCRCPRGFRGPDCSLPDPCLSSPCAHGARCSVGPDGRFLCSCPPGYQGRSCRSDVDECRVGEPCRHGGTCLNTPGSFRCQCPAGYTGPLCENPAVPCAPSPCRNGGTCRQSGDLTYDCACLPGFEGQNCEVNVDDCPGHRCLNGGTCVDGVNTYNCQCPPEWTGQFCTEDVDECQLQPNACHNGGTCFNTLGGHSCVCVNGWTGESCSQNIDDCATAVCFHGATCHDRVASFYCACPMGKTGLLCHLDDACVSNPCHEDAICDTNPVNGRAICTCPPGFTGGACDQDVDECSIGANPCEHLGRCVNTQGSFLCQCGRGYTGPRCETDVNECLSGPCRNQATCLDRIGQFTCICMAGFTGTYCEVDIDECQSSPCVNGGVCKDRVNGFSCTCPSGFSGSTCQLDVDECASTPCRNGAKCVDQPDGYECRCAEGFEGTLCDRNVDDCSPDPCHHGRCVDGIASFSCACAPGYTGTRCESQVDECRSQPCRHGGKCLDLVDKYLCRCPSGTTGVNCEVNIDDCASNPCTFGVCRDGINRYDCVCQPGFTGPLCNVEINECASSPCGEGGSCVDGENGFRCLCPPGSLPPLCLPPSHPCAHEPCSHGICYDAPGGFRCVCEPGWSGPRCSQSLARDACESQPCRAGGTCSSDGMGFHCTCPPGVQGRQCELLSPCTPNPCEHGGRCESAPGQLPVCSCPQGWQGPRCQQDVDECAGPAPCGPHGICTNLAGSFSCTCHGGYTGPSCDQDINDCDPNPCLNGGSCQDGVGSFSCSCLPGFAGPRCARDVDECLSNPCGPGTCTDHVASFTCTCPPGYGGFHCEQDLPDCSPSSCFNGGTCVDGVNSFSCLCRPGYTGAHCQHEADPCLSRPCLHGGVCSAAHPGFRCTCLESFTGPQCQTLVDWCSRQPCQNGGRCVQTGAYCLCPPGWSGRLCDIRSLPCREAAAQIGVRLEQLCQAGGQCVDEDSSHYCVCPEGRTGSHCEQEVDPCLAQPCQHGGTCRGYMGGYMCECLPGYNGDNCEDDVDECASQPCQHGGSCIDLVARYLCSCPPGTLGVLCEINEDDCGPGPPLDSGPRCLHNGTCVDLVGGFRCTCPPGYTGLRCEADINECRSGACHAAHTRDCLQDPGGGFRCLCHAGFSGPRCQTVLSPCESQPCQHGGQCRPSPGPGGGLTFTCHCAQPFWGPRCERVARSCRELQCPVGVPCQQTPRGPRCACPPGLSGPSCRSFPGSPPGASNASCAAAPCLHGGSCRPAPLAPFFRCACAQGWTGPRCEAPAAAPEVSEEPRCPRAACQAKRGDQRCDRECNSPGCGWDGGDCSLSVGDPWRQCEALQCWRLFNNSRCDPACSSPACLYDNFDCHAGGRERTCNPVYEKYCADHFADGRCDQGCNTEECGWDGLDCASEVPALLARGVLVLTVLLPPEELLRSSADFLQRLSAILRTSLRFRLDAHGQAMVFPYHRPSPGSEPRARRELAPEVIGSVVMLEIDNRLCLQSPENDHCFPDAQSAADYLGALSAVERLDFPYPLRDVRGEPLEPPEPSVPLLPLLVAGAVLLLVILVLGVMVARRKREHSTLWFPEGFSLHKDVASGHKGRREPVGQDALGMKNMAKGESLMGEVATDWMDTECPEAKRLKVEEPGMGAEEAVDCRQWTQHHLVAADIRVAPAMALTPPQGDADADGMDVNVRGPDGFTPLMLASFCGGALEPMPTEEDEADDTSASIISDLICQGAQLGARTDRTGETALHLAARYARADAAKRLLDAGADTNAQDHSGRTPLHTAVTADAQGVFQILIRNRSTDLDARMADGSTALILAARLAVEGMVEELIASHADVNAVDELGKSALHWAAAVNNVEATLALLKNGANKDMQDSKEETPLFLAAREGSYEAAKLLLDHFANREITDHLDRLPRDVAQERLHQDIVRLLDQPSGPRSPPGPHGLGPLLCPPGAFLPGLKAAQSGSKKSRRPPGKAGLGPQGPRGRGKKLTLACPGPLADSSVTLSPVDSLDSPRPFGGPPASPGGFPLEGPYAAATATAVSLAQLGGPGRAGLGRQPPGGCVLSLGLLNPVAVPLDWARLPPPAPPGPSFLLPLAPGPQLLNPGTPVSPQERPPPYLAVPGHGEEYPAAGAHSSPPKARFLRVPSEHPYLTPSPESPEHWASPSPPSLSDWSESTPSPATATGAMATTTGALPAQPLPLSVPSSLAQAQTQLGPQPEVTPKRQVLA
Torsin-1A-interacting protein 2 (Homo sapiens), sequence (Q8NFQ8 whole entry, looked up): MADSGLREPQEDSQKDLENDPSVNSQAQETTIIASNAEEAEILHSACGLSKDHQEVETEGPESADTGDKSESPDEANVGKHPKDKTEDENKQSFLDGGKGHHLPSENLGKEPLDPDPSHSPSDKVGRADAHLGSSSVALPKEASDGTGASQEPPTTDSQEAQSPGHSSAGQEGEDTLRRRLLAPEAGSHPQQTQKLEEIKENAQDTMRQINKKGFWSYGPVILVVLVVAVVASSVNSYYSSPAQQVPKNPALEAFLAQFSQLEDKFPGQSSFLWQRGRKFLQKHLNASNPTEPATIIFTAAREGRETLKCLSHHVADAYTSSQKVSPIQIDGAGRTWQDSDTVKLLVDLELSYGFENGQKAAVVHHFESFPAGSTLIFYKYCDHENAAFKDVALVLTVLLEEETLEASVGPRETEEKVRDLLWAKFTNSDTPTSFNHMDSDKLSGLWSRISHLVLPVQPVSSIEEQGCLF

For `CCCNC(=O)OC[C@H]1O[C@H](CCON=C(C)CCC(=O)OC[C@H]2O[C@H](c3ccccc3)C=C[C@@H]2Oc2ccc(OC)cc2)C=C[C@@H]1Oc1ccc(OC)cc1`, the composite z-score in experiment [1] is -1.37; in experiment [5], -1.09; in experiment [7] it was -0.0982; in experiment [8], -0.184; in experiment [9], -0.619; in experiment [10], -0.042. Besides, the composite z-score was 0.452 in experiment [11]; -0.183 in experiment [12]; -0.207 in experiment [13]; -0.445 in [15]; -1.49 in experiment [16]; -0.239 in experiment [17]. Also, the composite z-score is -0.31 in experiment [18], 0.0289 in experiment [19] and 0.844 in [20]. Besides, the z-score in experiment [2] was -1.66 (inactive); in experiment [3], 0.702 (inactive); in experiment [4] it was -0.59 (inactive); in experiment [6], 0.0967 (inactive); in experiment [14], 0.358 (inactive).

`Cc1cc2c(c(=O)o1)[C@@H](O)[C@H]1O[C@H]1C2=O`: the composite z-score in experiment [1] was 0.798; in [5] it was 0.0376; in experiment [7] it was -0.358; in experiment [8], 0.887; in experiment [9] it was 0.482; in experiment [10], -0.12. The composite z-score in experiment [11] was 0.338; in experiment [12] it was -0.145; in [13], -0.699; in experiment [15] it was 0.436; in experiment [16] it was 0.231; in [17] it was 0.287. In addition, the composite z-score in experiment [18] is 0.522; in experiment [19], 0.585; in [20], 0.0545. The z-score in experiment [2] is 0.112 (inactive); in [3], -0.0772 (inactive); in experiment [4] it was 0.233 (inactive); in experiment [6], -1 (inactive); in [14], -0.533 (inactive).

For `CCOC(=O)[C@H](Cc1ccccc1)NC(=O)CCC1CC(OC(=O)NCc2cccc3ccccc23)CC2(CCCC(COC(=O)NCCC(C)C)O2)O1` (stereo not given in full), the composite z-score in experiment [1] is -0.923; in [5], 0.284; in experiment [7], 0.0062; in experiment [8], 0.0111; in experiment [9], -0.435; in [10], -0.128. Moreover, the composite z-score is 0.12 in experiment [11]; -0.295 in experiment [12]; -0.206 in experiment [13]; 0.143 in [15]; -0.448 in experiment [16]; -0.135 in experiment [17]. The values for the composite z-score in experiment [18], in [19] and in experiment [20] were 0.133, -0.096 and 0.388, respectively. Besides, the z-score in experiment [2] was -1.04 (inactive); in [3], -0.0031 (inactive); in experiment [4], -1.36 (inactive); in experiment [6], -0.444 (inactive); in experiment [14] it was -1.74 (inactive).

For `CC(=O)OC[C@H]1O[C@H](C#Cc2ccccc2)C=C[C@@H]1OC(C)=O`, the composite z-score in experiment [1] was 0.48; in experiment [5], 0.496; in [7], -0.0836; in experiment [8], 0.653; in experiment [9], 0.812; in experiment [10], -0.0953. In addition, the composite z-score is 1.27 in experiment [11]; -0.0406 in experiment [12]; -0.219 in experiment [13]; 0.338 in experiment [15]; 0.163 in [16]; 0.0278 in experiment [17]. Moreover, the composite z-score came to 0.59 in experiment [18], 0.57 in experiment [19] and 0.58 in [20]. Also, the z-score was 0.444 (inactive) in [2]; -2.17 (inactive) in experiment [3]; -0.747 (inactive) in experiment [4]; 0.875 (inactive) in experiment [6]; -1.92 (inactive) in experiment [14].

`CON=C[C@@H](NS(=O)(=O)c1ccc(C)cc1)[C@H](C)C=CCC(=O)OC`: the composite z-score was -0.327 in [1]; -0.312 in experiment [5]; -0.138 in experiment [7]; 0.26 in experiment [8]; -0.0877 in experiment [9]; -0.289 in [10]. The composite z-score is 0.571 in experiment [11]; -0.26 in [12]; -0.447 in [13]; 0.0529 in experiment [15]; -0.435 in experiment [16]; 0.314 in [17]. Also, the composite z-score in experiment [18] is 0.224; in experiment [19], 0.611; in experiment [20], 1.33. Also, the z-score in experiment [2] is 0.903 (inactive); in experiment [3], 0.435 (inactive); in experiment [4], 0.719 (inactive); in [6], 0.306 (inactive); in experiment [14], -0.114 (inactive).
